Biological target: ASCL1
Assay: pooled miR-30 sensor sort-seq; sequence = guide strand
Conditions: shRNA
Also: reference of the scale not given here.

Row | Sequence | sensor-assay potency score (higher = more potent)
1 | TACATTAACAACATTTCTATAA | -1.04
2 | TTGGGCGCTGACTTGTGACCGC | -0.646
3 | AAGTCGTTGGAGTAGTTGGGGG | -0.573
4 | TTGGAGTGCAAAGATACTGTTC | 0.084
5 | TTGCTTGGGCGCTGACTTGTGA | -0.493
6 | TACTCATCTTCTTGTTGGCCGC | -0.58
7 | TATAAAGTAAGACACATTGGTG | -0.186
8 | TAAACCATTTGTACAAAACTTC | -0.297
9 | TTACTCATCTTCTTGTTGGCCG | 0.746
10 | TAAACCAATGTCTACAGCTTAT | -1.49
11 | ATGCTCGTCCAGCAGCTGCTGC | -1.67
12 | TTGACCAACTTGACGCGGTTGC | 0.134
13 | TTGGTGCTGAAGTACAACTGGT | -0.518
14 | ATGGAGTTCAAGTCGTTGGAGT | -1.08
15 | TTGAACAGTATTTAATAACATC | -1.14
16 | TGTCGCTTGACTTGCTTGGGCG | -1.29

Biological target: ASF1A
Assay: as above
Conditions: shRNA

Row | Sequence | sensor-assay potency score (higher = more potent)
17 | TAAAACAGAGTCTAAAACTTGA | -0.0289
18 | TTGAAGCTTAGAAAAGTCTGGT | -0.243
19 | TCGAAGGTGATCTCGAACTGGA | -0.487
20 | TAACATGACATTTAGTGAGTTT | -0.448
21 | TTACATAATAGCCAACTCTAAT | -1.16
22 | TTAGATGCCAAAATATTCCTTT | 0.414
23 | TTTGAAGCTTAGAAAAGTCTGG | 0.13
24 | TGAAATACAAACATATGCCTTC | 0.343
25 | TAATTTTCCATTCCAAGTCTTC | -0.557
26 | TCTAACATGACATTTAGTGAGT | 0.228
27 | TAATAAATTCTTGTCCTCGATA | -1.01
28 | TTGGATTACTGCTCTCTGCATC | -0.437

Biological target: ASNSD1
Assay: as above
Conditions: shRNA

Row | Sequence | sensor-assay potency score (higher = more potent)
29 | TATTAGGACTGTCAGCAGCAGC | -1.12
30 | TTCCATAGAAACACATTGCCTC | 0.13
31 | TAAGATTATATAGTAAGTCCTC | -0.501
32 | TTCTAGAAGAAATTCGACCCAG | -0.284
33 | TAACTCTGTCATCACGACCAAG | -0.98
34 | TTCTTCAATAATATTCTCCCTA | 0.32
35 | TTTCTTGACTGCTACACTCAGG | -0.64
36 | TTTTTCACCAATTCCTCGGGGT | 0.495
37 | ATTCTCTTCAGCTTCAACCTTT | 0.221
38 | TAAATCTTGACTGAAATGCTCA | -0.203

Source: the OligoGym collection
